Assay results taken from PubChem BioAssay.

Tested on: Human papillomavirus type 1a protein E7 (residues 44-93)
Experiment: HPV1a E7 fragment binders on microarrays, primary screen, biochemical, small-molecule microarray, residues 44-93, 635 nm fluorescence (AID 1108);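 note: E7 fragment applied at 1 µg/mL in TBST for 1 h at 4 C; score combines spot fluorescence with its signal to noise ratio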
Settings: small-molecule microarray binding, fluorescence 635 nm; higher = more signal

Row | SMILES | composite z-score
1 | CCc1cccc(NC(=O)O[C@H]2[C@H](OC(=O)Nc3ccc4c(c3)OCO4)[C@H](OC(=O)Nc3ccc4c(c3)OCO4)[C@@H](OC)O[C@@H]2CO)c1 | 1.47
2 | C=C(COC)/C(=C/C[C@H](OC(=O)c1ccncc1)c1cccc(OCCO)c1)c1cnc2ccccc2c1 | -0.378
3 | COCCn1c(C(=O)N2CCCC2)cc2c1C[C@H]1CN(C(=O)c3ccccc3)[C@@](Cc3ccccc3)(C(=O)OC)[C@@H]21 | 1.51
4 | O=C1C2C=CC(C(O)C(c3ccccc3)c3ccccc3)N(Nc3ccccc3)C2C(=O)N1c1ccccc1 (stereo unspecified) | 1.44
5 | Cc1ccc(S(=O)(=O)N2[C@@H](c3ccccc3)C(C(=O)O)=CC[C@H]2c2ccc(C#N)cc2)cc1 | 1.24
6 | C=CCC(OC(C)=O)[C@@H]1[C@@H](N(Cc2cc3ccccc3o2)C(=O)c2ccc(-c3ccccc3)cc2)c2cc(OCCCO)ccc2N1C(=O)c1ccc2ccccc2n1 (stereo partly specified) | 0.061

Tested on: not listed separately
Experiment: modulators of HCV replicon luciferase signal, primary screen, HCV replication inhibitor project, Huh7 cells, luciferase reporter (AID 1109);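 note: huh7 hepatoma cells harbouring a luciferase neomycin HCV replicon reporter; luciferase luminescence as measure of HCV replicon replication; test concentration not given here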
Settings: 48 h, higher = more signal

Row | SMILES | z-score
7 | COCCCNC(=O)[C@@]1(Sc2ccc(C)cc2)CC(=O)N(C2CCCCC2)[C@@H]1c1ccc(CO)cc1I | -2.63
8 | [N-]=[N+]=NCc1ccccc1C[C@]1(C(=O)O)COC(c2ccc(OCCCO)cc2)=N1 | -0.35
9 | COC(=O)[C@@]1(Cc2ccc(OC)cc2)[C@H]2c3cc(C(=O)N(C)C)n(Cc4ccsc4Br)c3C[C@H]2CN1C(=O)c1ccccc1 | -0.235
10 | CCCCC(=C=CC[C@@H](O)c1ccc(OCCO)cc1)C[C@@H](O)c1ccccn1 | -1.49
11 | O=C1NC(=O)C2C1C=CC(C(O)c1cccc(O)c1)N2Nc1ccc(Cl)cc1Cl (stereo unspecified) | -0.591
12 | [N-]=[N+]=NCc1ccccc1C[C@]1(C(=O)NCc2ccccc2)N=C(c2ccc(OCCCO)cc2)O[C@H]1c1ccccc1CN=[N+]=[N-] | -2.3
13 | O=C1O[C@H](c2ccccc2)[C@H](c2ccccc2)N2[C@H]1[C@@H](C(=O)N1CCN(c3ncccn3)CC1)[C@]1(C(=O)Nc3ccccc31)[C@H]2c1ccc(O)cc1 | -1.9
14 | COC(=O)[C@@]1(Cc2ccc(F)cc2)[C@H]2c3cc(C(=O)N4CCCC4)n(CCO)c3C[C@H]2CN1C(=O)c1ccccc1 | -1
15 | O=C1NC(=O)C2C1C=CC(C(O)c1ccc(F)cc1)N2Nc1ccccn1 (stereo unspecified) | 0.305
16 | CC[C@H](C)C(=O)O[C@H]1CC[C@]2(C)C3=C(CCC2C1(C)C)[C@]1(C)CC[C@H]([C@H](C)CCCC(C)C)[C@@]1(C)CC3 (stereo partly specified) | -0.492
17 | CCCC[C@H]1OB(O)C[C@H]2C1=C(COC)C[C@H]1C(=O)C=CC(=O)[C@H]12 | -1.33
18 | CCCCCCCCCCC(O)C1C=CC2C(=O)N(C)C(=O)C2N1N1CCCCC1 (stereo unspecified) | -0.941
19 | C=CC[C@]1(C(=O)NCCCOC)N=C(c2ccc(OCCCO)cc2)O[C@H]1c1ccccc1 | -1.53
20 | CC1CC/C=C\[C@H]2OC34C=CCN(c5ccc(Cl)cc5)C(=O)[C@H]3N(CCCO)C(=O)[C@]4(C)C2C(=O)O1 (stereo partly specified) | -1.07
21 | C=C(CC1([C@@H](NP(=O)(c2ccccc2)c2ccccc2)[C@H]2C[C@@H]2CCN(C(=O)OCC)S(=O)(=O)c2ccc(C)cc2)CC1)c1ccccc1 | -2.09
22 | COCC1=C([C@H](O)CCc2ccccc2)[C@H](CO)n2c(=O)n(-c3ccccc3)c(=O)n2C1 | -0.482
23 | COC(=O)c1ccc([C@H](NC(=O)c2ccccc2)[C@]2(C)C[C@H]2C2CCCCC2)cc1 | -1.61
24 | COCCOC(=O)N1C(=O)[C@@]2(c3cc(C#CC4=CCCCC4)ccc31)[C@H](c1ccccc1OCCO)N1[C@H](c3ccccc3)[C@H](c3ccccc3)OC(=O)[C@H]1[C@@H]2C(N)=O | -3.44

Row | SMILES | z-score
25 | C=CCC(OC(C)=O)[C@@H]1[C@@H](N(Cc2cc3ccccc3o2)C(=O)Cc2ccc(OC)cc2)c2cc(OCCCO)ccc2N1C(=O)Cc1ccc2ccccc2c1 (stereo partly specified) | -0.739
26 | COc1ccc([Si](C)(C)[C@H]2[C@H](CCO)O[C@@]3(C(=O)N(Cc4ccccc4)c4ccc(N(C=O)c5ccccc5)cc43)[C@@H]2C)cc1 | -4.6
27 | CC(C)CNC(=O)[C@@H]1c2ccccc2C(=O)N(Cc2ccccc2Cl)[C@H]1c1ccc(CO)cc1 | -0.249
28 | CCCCNC(=O)c1ccc(C#C[Si](C)(C)C)c(OC(C)=O)c1 | 0.93
29 | COc1cc2c(cc1O)C(c1ccc(CN3CCCC3)cc1)N(Cc1cccc(OC(F)(F)F)c1)CC2 (stereo unspecified) | -3.63
30 | C=CCOC(=O)[C@H]1[C@@H]2C(=O)O[C@@H](c3ccccc3)[C@@H](c3ccccc3)N2[C@@H](c2ccc(OCCOC(=O)[C@H]3C[C@H]4C(=O)NCC(=O)N4[C@H]3c3ccc(O)cc3)cc2)[C@]12C(=O)Nc1ccc(I)cc12 | -1.58
31 | NC(=O)N1C(=O)C2C(C1=O)C1C=C(CCCO)C2C(c2ccc(CN3CCCC3)cc2)N1Cc1cccc(OC(F)(F)F)c1 (stereo unspecified) | -3.48
32 | C=C(CCCC)C(=O)CC[C@H](OC(C)=O)c1ccccc1OCCO | -3.4
33 | C=CCC(OC(C)=O)[C@@H]1[C@@H](N(Cc2cccc3ccccc23)C(=O)c2ccc(-c3ccccc3)cc2)c2cc(OCCCO)ccc2N1C(=O)c1ccc2ccccc2n1 (stereo partly specified) | 0.15
34 | COC(=O)[C@@]1(Cc2ccccc2)[C@@H]2[C@@H](CC(=O)[C@H]2CC(=O)C(=O)N(C)C)CN1C(=O)c1ccccc1 | -0.96
35 | COCCOC(=O)N1C(=O)[C@@]2(c3cc(C#Cc4ccc(OC)cc4)ccc31)[C@H](C(=O)Nc1nc3ccccc3s1)[C@H]1C(=O)O[C@H](c3ccccc3)[C@H](c3ccccc3)N1[C@@H]2c1ccccc1OCCO | -1.43
36 | CCc1cccc(NC(=O)O[C@H]2[C@H](OC(=O)Nc3ccc4c(c3)OCO4)[C@H](OC(=O)Nc3ccc4c(c3)OCO4)[C@@H](OC)O[C@@H]2CO)c1 | -0.548
37 | C=C(COC)/C(=C/C[C@H](OC(=O)c1ccncc1)c1cccc(OCCO)c1)c1cnc2ccccc2c1 | -1.56
38 | COCCn1c(C(=O)N2CCCC2)cc2c1C[C@H]1CN(C(=O)c3ccccc3)[C@@](Cc3ccccc3)(C(=O)OC)[C@@H]21 | -0.976
39 | O=C1C2C=CC(C(O)C(c3ccccc3)c3ccccc3)N(Nc3ccccc3)C2C(=O)N1c1ccccc1 (stereo unspecified) | -0.267
40 | Cc1ccc(S(=O)(=O)N2[C@@H](c3ccccc3)C(C(=O)O)=CC[C@H]2c2ccc(C#N)cc2)cc1 | -0.494
41 | C=CCC(OC(C)=O)[C@@H]1[C@@H](N(Cc2cc3ccccc3o2)C(=O)c2ccc(-c3ccccc3)cc2)c2cc(OCCCO)ccc2N1C(=O)c1ccc2ccccc2n1 (stereo partly specified) | 0.104
